Source: the supplement of paper PMC12636033
± gives the standard deviation of the averaged measurements. The full ranking holds about 33,000 sequences; the median of “E-score (rank enrichment, -0.5 to 0.5)” is about -0.0028, and the highest 2% start at about 0.23. What follows is part of a selection rich in the highest values, with near analogues and random picks from the rest.

What follows are sequences tested on 2Sb-muMax20 (muMax20 with two 1,3-bis(methyl)benzene Cys staples, A13C/A17C and Q88C/A92C, C-terminal Lys) (assay: PBM 8-mer E-score (E-score (rank enrichment, -0.5 to 0.5)); higher = stronger preferential binding).
Experimental: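 Protein binding microarray (universal PBM chip covering all 10-mers in fixed probe flanks) with chemically synthesized human Max(13-93) bHLH-LZ analogs (not full-length Max) bearing noncanonical residues (hArg, Tha, Aib, Nle at 65) and aromatic Cys staples. Read-out per 8-mer (and its reverse complement): E-score (rank-based enrichment, -0.5 to 0.5) and Z-score of median probe intensity.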

In order of falling “PBM 8-mer E-score” value:
1. TGGGGAAA  0.314 ± 0.049
2. CATGTACG  0.311 ± 0.024
3. AGGGGTAG  0.309 ± 0.059
4. ATGAATGG  0.297 ± 0.033
5. ATGGGGAA  0.296 ± 0.074
6. CAACCCCA  0.294 ± 0.051
7. GTGGGGAA  0.293 ± 0.012
8. AGGGGTGG  0.287 ± 0.046
9. CAATAAAA  0.284 ± 0.016
10. AGACCCCA  0.283 ± 0.011
11. ATGAAATG  0.277 ± 0.066
12. AGGGGCAT  0.272 ± 0.028
13. AATATGAA  0.271 ± 0.004
14. AGGGGTTG  0.266 ± 0.068
15. TGGGGTAA  0.266 ± 0.033
16. AGGGTGGG  0.266 ± 0.032
17. AGGTAAAG  0.2635 ± 0.0021
18. TGAAACAA  0.261 ± 0.053
19. CTACCCCA  0.259 ± 0.021
20. CATGTTGA  0.257 ± 0.02
21. ATGGGGAG  0.252 ± 0.011
22. AGGGGCTG  0.252 ± 0.036
23. AGAAACAA  0.252 ± 0.0078
24. AATATGAT  0.252 ± 0.03
25. CAACACCC  0.252 ± 0.0077
26. GCATAACA  0.251 ± 0.042
27. GCGGGGAA  0.247 ± 0.02
28. GTATAAAA  0.247 ± 0.042
29. ACGATAGG  0.245 ± 0.015
30. AAACCCTA  0.244 ± 0.089
31. ACTTTCTA  0.241 ± 0.012
32. ATAAGAAC  0.239 ± 0.022
33. AAAAGTAC  0.239 ± 0.074
34. CATGTTTA  0.239 ± 0.024
35. ATAAGTAC  0.236 ± 0.016
36. AGTTGGGG  0.235 ± 0.015
37. AGTTTATA  0.235 ± 0.044
38. ATGCGAGG  0.2342 ± 0.0017
39. CAATAATA  0.233 ± 0.066
40. CAATAACA  0.232 ± 0.0098
41. AAACCCCA  0.232 ± 0.033
42. ACTTTATA  0.232 ± 0.077
43. ATATCGAT  0.23 ± 0.013
44. CTATACCA  0.214 ± 0.036
45. AGGGGTAA  0.202 ± 0.014
46. AATATTTA  0.201 ± 0.0076
47. CCACTCAA  0.199 ± 0.032
48. AGGGGCTA  0.198 ± 0.055
49. ATGGTGCA  0.196 ± 0.05
50. GTACCCCA  0.195 ± 0.023
51. CGGGGTAA  0.19 ± 0.055
52. CAATAATC  0.189 ± 0.047
53. TATCAAGA  0.188 ± 0.043
54. GTATAAAC  0.186 ± 0.0026
55. ATATAAAA  0.186 ± 0.049
56. GAATAACA  0.186 ± 0.011
57. ATGGTAAC  0.184 ± 0.066
58. AGTTTATC  0.182 ± 0.027
59. ATGAATGA  0.181 ± 0.035
60. CCTTATAC  0.175 ± 0.015
61. ATGAAATA  0.169 ± 0.024
62. ATTTAAAC  0.167 ± 0.021
63. AATATGAC  0.166 ± 0.012
64. ATGAATGC  0.164 ± 0.06
65. CATGTGCC  0.161 ± 0.0077
66. AGGGGTGA  0.16 ± 0.05
67. AGGGGCAA  0.159 ± 0.017
68. TATATGAA  0.159 ± 0.022
69. GTGCGCAC  0.157 ± 0.1
70. CACACTTA  0.15 ± 0.045
71. CGGGGTAG  0.147 ± 0.071
72. ATAAGAAA  0.144 ± 0.013
73. GAGGTATA  0.144 ± 0.025
74. ATGAAATC  0.137 ± 0.039
75. AGGGGTTA  0.135 ± 0.04
76. GGAAACAA  0.133 ± 0.078
77. ATTTTTAC  0.127 ± 0.05
78. ATTTTACG  0.126 ± 0.054
79. ATAAGTAT  0.125 ± 0.033
80. CATGTACA  0.125 ± 0.1
81. GATGTTTA  0.12 ± 0.03
82. AATGTACG  0.115 ± 0.053
83. ATATCACA  0.112 ± 0.039
84. TGACCCCA  0.111 ± 0.032
85. ATGGGGAC  0.108 ± 0.083
86. ACATAACA  0.107 ± 0.034
87. ATAAGAAT  0.104 ± 0.022
88. GGGTCTTA  0.104 ± 0.061
89. GATATGAA  0.103 ± 0.013
90. TGCACTAA  0.102 ± 0.019
91. ACACCGTA  0.0971 ± 0.049
92. ACTATCGC  0.097 ± 0.036
93. ATATCGAA  0.0967 ± 0.018
94. AAGGGTTG  0.0938 ± 0.044
95. AGTTGGGC  0.0922 ± 0.0035
96. AGAAACAT  0.0919 ± 0.038
97. CCCCGTCA  0.0912 ± 0.04
98. GTGGGGGA  0.0894 ± 0.033
99. GGGGCTAA  0.0894 ± 0.033
100. AGGTAAAT  0.0873 ± 0.074
101. GGGGGAAA  0.0837 ± 0.028
102. AAAAGTAT  0.083 ± 0.012
103. ACCTAGGA  0.0803 ± 0.054
104. AAGCCCCG  0.0771 ± 0.022
105. AATGCGCT  0.0765 ± 0.063
106. AATGCTAT  0.0731 ± 0.033
107. AAAAGTAA  0.0725 ± 0.087
108. AATGGTGG  0.0724 ± 0.034
109. GCGGGAAA  0.0716 ± 0.025
110. AGTTGTAG  0.0711 ± 0.018
111. ATGGGGGA  0.071 ± 0.032
112. CATGTTGC  0.0698 ± 0.024
113. ACCGTCAT  0.0687 ± 0.082
114. CAATAATG  0.0644 ± 0.019
115. CCTACGCG  0.0631 ± 0.019
116. AATGCCAT  0.0622 ± 0.045
117. ACGATAGC  0.0621 ± 0.019
118. CGTTTAAC  0.0567 ± 0.0093
119. ACCGCATA  0.0507 ± 0.032
120. CATGTTTC  0.05 ± 0.033
121. ACGATGAG  0.0498 ± 0.025
122. GGTTTATA  0.047 ± 0.079
123. CAACCGCG  0.0452 ± 0.028
124. AGGCGAGG  0.0445 ± 0.00056
125. AAGGGTGG  0.0428 ± 0.051
126. CGAAACAA  0.0409 ± 0.023
127. AATCTTCC  0.0406 ± 0.055
128. GCGTATGA  0.0375 ± 0.06
129. AGGGTGGC  0.0374 ± 0.1
130. CAATAAAC  0.0373 ± 0.052
131. ACGGACAA  0.0365 ± 0.0016
132. ATATCGAC  0.0358 ± 0.012
133. AGGGGCTC  0.0348 ± 0.035
134. TAAGGCGA  0.0332 ± 0.024
135. ACTGTTTC  0.0301 ± 0.064
136. AAACCCTG  0.029 ± 0.12
137. CCTTTATA  0.0289 ± 0.054
138. CTAAGTAC  0.0248 ± 0.0083
139. TAATAACA  0.0232 ± 0.011
140. GATGCGAC  0.0229 ± 0.095
141. GAATAAAA  0.0229 ± 0.074
142. CAACCCTA  0.019 ± 0.059
143. CAGTTCAG  0.0182 ± 0.11
144. AGAAACAC  0.0175 ± 0.091
145. AATGTTGA  0.0172 ± 0.078
146. CCCTGAGC  0.0168 ± 0.058
147. AATTTAAA  0.0161 ± 0.022
148. ACCTTCAC  0.016 ± 0.0064
149. GCATAACC  0.0156 ± 0.029
150. CCCGCGAG  0.015 ± 0.026
151. TGGGGGAA  0.0145 ± 0.015
152. CTGTCATC  0.0122 ± 0.062
153. GCGGGGGA  0.0111 ± 0.068
154. ACTTTCTC  0.0106 ± 0.018
155. ACGAGACG  0.0104 ± 0.13
156. ACTTTATC  0.00955 ± 0.014
157. ATGCGAGC  0.00876 ± 0.045
158. ATGGGAAA  0.00532 ± 0.065
159. ATTCTTCA  0.00503 ± 0.029
160. AAGGGTCT  0.00286 ± 0.1
161. ATGGAAGG  -0.00186 ± 0.021
162. GTTCGTAA  -0.00989 ± 0.0088
163. GCTGCAAA  -0.0134 ± 0.061
164. GGGGGTAA  -0.0157 ± 0.073
165. GTGCACAC  -0.0164 ± 0.1
166. CCAACGTA  -0.0251 ± 0.052
167. AGGTAAAC  -0.0251 ± 0.11
168. AGGGGGAG  -0.0302 ± 0.048
169. AGGGTGGA  -0.0307 ± 0.022
170. AGTTGGGA  -0.0331 ± 0.025
171. AAGCCGCC  -0.0339 ± 0.045
172. AATATGAG  -0.034 ± 0.019
173. AGGGGCAC  -0.0355 ± 0.044
174. ATGCGAGA  -0.0394 ± 0.1
175. CAACCCAA  -0.0401 ± 0.029
176. AAGGCAGA  -0.0447 ± 0.097
177. ATGTCTGC  -0.0456 ± 0.036
178. CTCTTAAG  -0.0478 ± 0.022
179. ATCGCCAA  -0.0483 ± 0.083
180. TAGTAGAA  -0.0551 ± 0.015
181. TCACGAGA  -0.0563 ± 0.015
182. ACTTTCTG  -0.0565 ± 0.016
183. CGTGGCAG  -0.0638 ± 0.045
184. CCGATAGG  -0.0782 ± 0.013
185. CCTGCGAA  -0.0794 ± 0.0094
186. CGGCCCAA  -0.0811 ± 0.15
187. ATGGCCGC  -0.0812 ± 0.007
188. GGCTACGA  -0.0832 ± 0.011
189. TCCGTCGA  -0.0858 ± 0.034
190. CCGGCCCC  -0.0874 ± 0.098
191. CGCAGACG  -0.0875 ± 0.1
192. CGGACTAG  -0.0898 ± 0.0032
193. GATCAATC  -0.0898 ± 0.043
194. TCCTGGCA  -0.0907 ± 0.03
195. CTACCCCC  -0.0941 ± 0.072
196. AGTGACTG  -0.0977 ± 0.053
197. CTGGGGAA  -0.106 ± 0.0058
198. AACCTTGT  -0.108 ± 0.054
199. CGTCTGAG  -0.115 ± 0.054
200. AGGTCCGA  -0.128 ± 0.028
201. AACTGTCG  -0.138 ± 0.016
202. GAGCAGCA  -0.143 ± 0.042
203. AGCAGATC  -0.143 ± 0.068
204. GAACACCC  -0.145 ± 0.022
205. GCAGCTAC  -0.158 ± 0.016
206. CACGTCCC  -0.161 ± 0.028
207. GGCGCGAC  -0.163 ± 0.064
208. GCTGTCGA  -0.165 ± 0.0033
209. CAACCCCC  -0.167 ± 0.046
210. ACCGCTTC  -0.17 ± 0.019
211. ACTGCGCC  -0.18 ± 0.0093
212. ACCCTCTG  -0.181 ± 0.025
213. ACTGGCAG  -0.182 ± 0.042
214. GTTCAGGA  -0.184 ± 0.021
215. GCTGGGAA  -0.192 ± 0.031
216. ACGTCTTA  -0.193 ± 0.025
217. CAACACCG  -0.202 ± 0.036
218. CCCCGGCG  -0.233 ± 0.056
219. CGACGCAG  -0.238 ± 0.017
220. AAACCCCC  -0.275 ± 0.038
221. CGCCCCCC  -0.286 ± 0.14
222. AACCCCCA  -0.318 ± 0.021
223. AGACCCCC  -0.382 ± 0.044
